Experimental data published in PubChem BioAssay (NCI).
Compounds without any hit were thinned out: in the full panel of roughly 83,000, 20% have a hit.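 For each line, cells grew in 96-well plates with the test compound present at a single concentration for 48 hours.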 A number with no mark means an inactive call. Activity calls are given as the source filed them. The calls were made as follows: active = growth percent below 10; inactive = the rest.

Key:
Assay in all cases: NCI-60 one-dose screen, 48 h (100 = growth as untreated, 0 = no growth, -100 = all killed)
Details in all cases: 10 µM unless noted
SR leukemia = system: SR leukemia
RPMI-8226 leukemia = system: RPMI-8226 leukemia
OVCAR-8 ovarian = system: OVCAR-8 ovarian
OVCAR-5 ovarian = system: OVCAR-5 ovarian
OVCAR-4 ovarian = system: OVCAR-4 ovarian
SK-OV-3 ovarian = system: SK-OV-3 ovarian
IGROV1 ovarian = system: IGROV1 ovarian
OVCAR-3 ovarian = system: OVCAR-3 ovarian
HS 578T breast = system: HS 578T breast
NCI/ADR-RES ovarian = system: NCI/ADR-RES ovarian
T-47D breast = system: T-47D breast
BT-549 breast = system: BT-549 breast
MDA-MB-435 melanoma = system: MDA-MB-435 melanoma
SW-620 colon = system: SW-620 colon
MCF7 breast = system: MCF7 breast
HCT-116 colon = system: HCT-116 colon
HCC-2998 colon = system: HCC-2998 colon
KM12 colon = system: KM12 colon

Structure (SMILES) | growth (SR leukemia) | growth (RPMI-8226 leukemia) | growth (OVCAR-8 ovarian) | growth (OVCAR-5 ovarian) | growth (OVCAR-4 ovarian) | growth (SK-OV-3 ovarian) | growth (IGROV1 ovarian) | growth (OVCAR-3 ovarian) | growth (HS 578T breast) | growth (NCI/ADR-RES ovarian) | growth (T-47D breast) | growth (BT-549 breast) | growth (MDA-MB-435 melanoma) | growth (SW-620 colon) | growth (MCF7 breast) | growth (HCT-116 colon) | growth (HCC-2998 colon) | growth (KM12 colon)
Cc1c(N2CCCCC2)[nH]c2ccccc12 | 119% | 62.6% | 105% | 124% | 142% | 118% | 136% | 125% | 96.2% | 107% | 110% | 121% | 103% | 100% | 111% | 105% | 113% | 113%
COc1c(O[C@@H]2OC(CO)[C@H](O)[C@H](O)C2O)cc2oc3cc(O)c(CC=C(C)C)c(O)c3c(=O)c2c1CC=C(C)C (some centres undefined) | 102% | 96.4% | 87.3% | 108% | 115% | 97.7% | 91% | 99.7% | 96.2% | 101% | 70.8% | 102% | 94.3% | 104% | 92.8% | 88.8% | 95.9% | 106%
Cn1cc(-c2ccc3c(Nc4cccc(NC(=O)Nc5cccc(F)c5)c4)ncnc3c2)cn1 | 0.802% (active) | -25.4% (active) | 34.6% | 67.6% | 67.6% | 3.1% (active) | 23.8% | 44.7% | 29.8% | 78% | 21.5% | 47.4% | 57.8% | 57.7% | 22.1% | 25.5% | 83.3% | 20.4%
C#C[C@]1(O)CC[C@H]2[C@@H]3CC=C4c5sc(-c6ccccc6)nc5CC[C@]4(C)[C@H]3CC[C@@]21C | 30.9% | -12.6% (active) | 101% | 85.6% | 106% | 111% | 95.8% | 106% | 62% | 94.4% | 92.7% | 86.2% | 93.6% | 89.9% | 51.2% | 78.2% | 97.4% | 78.9%
COc1ccc2c(c1)C(c1c[nH]c3ccccc13)(c1c[nH]c3ccccc13)CCO2 | 55.9% | 33.3% | 61.2% | 76.6% | 26% | 23.9% | 48% | 57.4% | 55.5% | 54.1% | -6.36% (active) | 55.6% | 49.9% | 61.9% | 30.7% | 18.8% | 72.4% | 46.2%
COc1ccc(/C=N/NC(=O)Cn2nnc3ccccc32)cc1 | 96% | 101% | 96.7% | 104% | 115% | 95.5% | 95.9% | 95% | 77.6% | 104% | 92.1% | 107% | 98.2% | 92.9% | 86.4% | 93.7% | 116% | 90.7%
CN(C)C(=S)NN=C(c1ccccn1)c1ccccn1 | -33.6% (active) | 17.8% | 33.1% | 59.1% | 21.5% | 51% | 16% | 51.9% | 44.9% | 19.9% | 29.6% | 17% | 41.4% | 17.7% | 17.3% | 20.5% | 40% | 16.7%
COc1cccc(C2C3=C(COC3=O)N(CCO)c3cc4c(cc32)OCCO4)c1 (centres undefined) | 9.73% (active) | 25.4% | 27.7% | 29.8% | 24.2% | 22.6% | 13.8% | -59.7% (active) | -5.22% (active) | -35.1% (active) | 65.3% | 14.5% | -28.2% (active) | 17.7% | 13.1% | 3.53% (active) | 4.51% (active) | -11.8% (active)
